Assay results taken from PubChem BioAssay (NCATS).
Inconclusive results are not listed. Active and inactive are the calls of the source. Calls follow the shape of the dose curve; as a rule, active = well fitted cell-killing curve with a large enough effect; inconclusive = small, poorly fitted or top-dose-only effect, or effect the other way; inactive = no such curve, though single readings can be large or run the other way. Positions of bridges follow the written chain, without caps; N, C: chain ends. Non-standard residues stand in square brackets, D forms with d. Residues, ends and D or L forms follow the SMILES beside them. ξ: configuration not given here. *: point of attachment. Octanoyl(6-Me) = CCC(C)CCCCC(=O)*; ξThr(3R) = C[C@@H](O)C(N)C(=O)O; dDab = NCC[C@@H](N)C(=O)O; Dab = NCC[C@H](N)C(=O)O; Nva = CCC[C@H](N)C(=O)O; Cbz = O=C(OCc1ccccc1)*

experiment: Quantitative High-Throughput drug screen in 47 multiple myeloma cell lines against the NCATS MIPE library collection: RPMI8226_ATCC cell viability assay (AID 1919871); settings: RPMI8226 myeloma viability, CellTiter-Glo ATP luminescence, 48 h; series mostly up to 45.8 µM; also: nearly all actives have a fitted effect of over 30% in size
Source text: PI: Beverly A. Mock Ph.D.
Laboratory of Cancer Biology and Genetics,
Center for Cancer Research, National Cancer Institute,
National Institute of Health, Bethesda, Maryland
Drug resistance and disease progression are common in multiple myeloma (MM) patients, underscoring the need for new therapeutic combinations. […] We hypothesized that effective combinations would reduce MYC expression and enhance p16 activity. […] These preclinical data identify potentially useful drug combinations for evaluation in drug-resistant MM and reveal potential mechanisms of combined drug sensitivity.
Described herein is the primary MIPE qHTS used to cherrypick compounds. Validated compounds were then further tested for potential synergistic activiy.
[1] Peat TJ, Gaikwad SM, Dubois W, Gyabaah-Kessie N, Zhang S, Gorjifard S, Phyo Z, Andres M, Hughitt VK, Simpson RM, Miller MA, Girvin AT, Taylor A, Williams D, D'Antonio N, Zhang Y, Rajagopalan A, Flietner E, Wilson K, Zhang X, Shinn P, Klumpp-Thomas C, McKnight C, Itkin Z, Chen L, Kazandijian D, Zhang J, Michalowski AM, Simmons JK, Keats J, Thomas CJ, Mock BA. Drug combinations identified by high-throughput screening promote cell cycle transition and upregulate Smad pathways in myeloma. Cancer Lett. 2023 Aug 1;568:216284. doi: 10.1016/j.canlet.2023.216284. Epub 2023 Jun 24. PMID: 37356470; PMCID: PMC10408729.
SEQUENCE No. (e.g., 1, 2, 3, etc.); […] (e.g., Cells, Incubation, Reagent, etc.); VALUE and DESCRIPTION.
1; Cells; 5 uL; white, solid bottom 1536-well Greiner assay plate.
2; Compounds; 23 nL; Kalypsis pin tool (Wako USA) equipped with a 1536-well pin head to transfer to the assay plates.
3; Incubation; 48 hours; 37C incubation.
4; Reagent;5uL; CellTiter Glo (Promega).
5; Detector; 425V; Luminescence; Viewlux PerkinElmer.
NOTES (numbers refer to Sequence numbers above)
1. The cell-based screening methods employed in this study were like those previously published. Briefly, the corresponding myeloma cell lines were screened in 1,536-well plates with 500 cells, 5-uL per well for inhibition of cell viability (assessed by measuring ATP levels with CellTiterGlo).
2. NCATS MIPE 4.0 library of approved and investigational drugs were added using the Kalypsis pin tool. Wells treated with DMSO only for 100% viability and media only for 0% viability were used as controls.
3. The assay plates were covered and incubated for 48 hours in a 37C, 5% CO2 incubator with controlled humidity.
4. After 48 hours, CellTilter-GloTM luminescent substrate mix (Promega) reagent was added to the assay plate and plates we incubated for 5 min at room temperature.
5. Signal was measured as median relative luminescence units on a ViewLux (PerkinElmer) multiplate reader.
[1] Heske CM, Davis MI, Baumgart JT, Wilson K, Gormally MV, Chen L, Zhang X, Ceribelli M, Duveau DY, Guha R, Ferrer M, Arnaldez FI, Ji J, Tran HL, Zhang Y, Mendoza A, Helman LJ, Thomas CJ. Matrix Screen Identifies Synergistic Combination of PARP Inhibitors and Nicotinamide Phosphoribosyltransferase (NAMPT) Inhibitors in Ewing Sarcoma. Clin Cancer Res. 2017 Dec 1;23(23):7301-7311. doi: 10.1158/1078-0432.CCR-17-1121. Epub 2017 Sep 12. PMID: 28899971; PMCID: PMC6636827.
Potency is read from the fitted curve at half-maximal effect.

| Compound | Potency |
| --- | --- |
| COc1cc(OC)c(C=CS(=O)(=O)Cc2ccc(OC)c(NCC(=O)O)c2)c(OC)c1 | 1.66 µM (active) |
| N#Cc1ccc(COC[C@H]2O[C@@H](n3c(NCc4ccc(Cl)c(Cl)c4)nc4c(N)ncnc43)[C@@H](O)[C@@H]2O)cc1 | 5.26 µM (active) |
| COc1ccnc2[nH]cc(C(=O)C(=O)N3CCN(C(=O)c4ccccc4)C[C@@H]3C)c12 | inactive |
| C=C1C[C@@]2(O)O[C@@]3(C[C@H]2C(C)C)[C@H](C)CC[C@H]13 | inactive |
| C=CC1=C(C(=O)O)N2C(=O)[C@@H](NC(=O)C(=NO)c3csc(N)n3)[C@H]2SC1 | inactive |
| CN(CC(=O)N(Cc1ccc(C2CCCCC2)cc1)c1ccc(C(=O)O)c(O)c1)S(=O)(=O)c1c(F)c(F)c(F)c(F)c1F | 23.5 µM (active) |
| c1cc(N[C@@H]2CCNC2)nc(-c2cnc3ccc(-c4cn[nH]c4)cn23)c1 | inactive |
| CC(=O)NCC(=O)N1[C@H]2CC[C@H]1c1cc(Nc3ncc(C(F)(F)F)c(NC4CCC4)n3)ccc12 | 5.9 µM (active) |
| C[C@H]1COc2c(N3CCN(C)CC3)c(F)cc3c(=O)c(C(=O)O)cn1c23 | inactive |
| Cn1cnc(=N)c2[nH]cnc21 | 0.264 µM (active) |
| CCOC(=O)[C@@H](N)Cc1ccc(-c2cc(O[C@H](c3ccc(Cl)cc3-n3ccc(C)n3)C(F)(F)F)nc(N)n2)cc1 | 20.9 µM (active) |
| CC(=O)[C@]1(O)Cc2c(O)c3c(c(O)c2[C@@H](O[C@H]2C[C@H](N)[C@@H](O)[C@H](C)O2)C1)C(=O)c1ccccc1C3=O | 0.418 µM (active) |
| COc1cc(C(C)C)c(Oc2cnc(NC(CO)CO)nc2N)cc1I | 3.32 µM (active) |
| Cc1onc(-c2ccccc2)c1C(=O)N[C@@H]1C(=O)N2[C@@H](C(=O)O)C(C)(C)S[C@@H]12 | inactive |
| CCC(C)CCCCC(=O)N[C@@H](CCN)C(=O)NC(C(=O)N[C@H](CCN)C(=O)N[C@@H]1CCNC(=O)C([C@@H](C)O)NC(=O)[C@@H](CCN)NC(=O)[C@@H](CCN)NC(=O)[C@@H](CC(C)C)NC(=O)[C@H](Cc2ccccc2)NC(=O)[C@H](CCN)NC1=O)[C@@H](C)O (stereo partly drawn) ({Octanoyl(6-Me)}-[Dab][ξThr(3R)][dDab][dDab][Dab]F[dL][dDab][dDab][ξThr(3R)]; lactam 4-C) | inactive |
| CN(C)CCN1C(=O)c2cccc3cc(N)cc(c23)C1=O | 16.6 µM (active) |
| COc1cccc2c1C(=O)c1c(O)c3c(c(O)c1C2=O)C[C@@](O)(C(=O)CO)C[C@@H]3O[C@H]1C[C@H](N)[C@@H](O)[C@H](C)O1 | 0.935 µM (active) |
| CCCCC(=O)O[C@]1(C(=O)CO)[C@@H](C)C[C@H]2[C@@H]3CCC4=CC(=O)C=C[C@]4(C)[C@@]3(F)[C@@H](O)C[C@@]21C | 0.0118 µM (active) |
| C=CC(=O)N1CCc2ccc(-n3c(=O)ccc4cnc5ccc(-c6cnn(C)c6)cc5c43)cc21 | 1.05 µM (active) |
| Cc1cnc(Nc2ccc(N3CCN(C)CC3)cc2)nc1Nc1cccc(S(=O)(=O)NC(C)(C)C)c1 | 4.18 µM (active) |

| Compound | Potency |
| --- | --- |
| CC(=O)O[C@]1(C(C)=O)CC[C@H]2[C@@H]3C=C(C)C4=CC(=O)CC[C@]4(C)[C@@H]3CC[C@@]21C | 14.8 µM (active) |
| O=c1ccn([C@@H]2O[C@H](CO)[C@H](O)[C@@H]2F)c(=O)[nH]1 | inactive |
| c1ccc2c(Oc3nc(Nc4ccc(N5CCOCC5)cc4)c4ncn(C5CCCCC5)c4n3)cccc2c1 | inactive |
| CCNC(=O)Nc1ccc(-c2nc3c(c(N4CCOC[C@H]4C)n2)CCN(C2COC2)C3)cc1 | 0.743 µM (active) |
| C[C@@H](Oc1ccc2[nH]nc(C=Cc3cnn(CCO)c3)c2c1)c1c(Cl)cncc1Cl | 1.32 µM (active) |
| COc1ccc(C(C)=O)c(O)c1 | inactive |
| CCOC(=O)N1CCN([N+]([O-])=NOc2ccc([N+](=O)[O-])cc2[N+](=O)[O-])CC1 | 13.2 µM (active) |
| C=Cc1c(C)c2cc3nc(cc4[nH]c(cc5nc(cc1[nH]2)C(C)=C5CCC(=O)O)c(CCC(=O)OC)c4C)[C@@]1(C)C3=CC=C(C(=O)OC)[C@H]1C(=O)OC | 0.935 µM (active) |
| CCCCCCCCc1ccc(CCC(N)(CO)CO)cc1 | 9.35 µM (active) |
| Cc1ccc2nc(NCCN)c3ncc(C)n3c2c1 | 6.62 µM (active) |
| COc1ccc(S(=O)(=O)Nc2cccnc2Nc2ccc(O)cc2)cc1 | 0.526 µM (active) |
| CCC[C@@H](C=O)NC(=O)[C@H](CC(C)C)NC(=O)[C@H](CC(C)C)NC(=O)OCc1ccccc1 (Cbz-Leu-Leu-[Nva]-aldehyde) | 1.32 µM (active) |
| CC(=O)NC(CS)C(=O)O (stereo not given) | inactive |
| NC(=O)c1cccc(-c2cccc(OC(=O)NC3CCCCC3)c2)c1 | inactive |
| CC(=O)O[C@H]1C[C@@H]2CC[C@H]3[C@H]4C[C@H]([N+]5(C)CCCCC5)[C@@H](OC(C)=O)[C@@]4(C)CC[C@@H]3[C@@]2(C)C[C@H]1N1CCCCC1 | inactive |
| CCCc1nc(C(C)(C)O)c(C(=O)O)n1Cc1ccc(-c2ccccc2-c2nn[nH]n2)cc1 | inactive |
| COc1cc(C)c(Sc2cnc(NC(=O)c3ccc(CNC(C)C(C)(C)C)cc3)s2)cc1C(=O)N1CCN(C(C)=O)CC1 (stereo not given) | 16.6 µM (active) |
| COc1cc2c(Nc3ccc(Cl)c(Cl)c3F)ncnc2cc1OCC1C[C@@H]2CN(C)C[C@H]2C1 | 8.33 µM (active) |
| CC(C)C[C@@H](C=O)NC(=O)[C@H](CC(C)C)NC(=O)[C@H](CC(C)C)NC(=O)OCc1ccccc1 (Cbz-Leu-Leu-Leu-aldehyde) | 0.833 µM (active) |
| Cc1cnc(Nc2ccc(CN3CCOCC3)cc2)nc1Nc1cccc(S(=O)(=O)NC(C)(C)C)c1 | 4.18 µM (active) |
